Experimental findings from PubChem BioAssay AID504832 (National Center for Advancing Translational Sciences (NCATS), 2011) are described below.

Several values for one entry are separate records, joined by “and”; a condition that tells them apart may be missing. Equal entries are not always repeated. About 18,000 (5.8%) of roughly 310,000 compounds were called active. About 22% were inconclusive and are not listed. The call rests on the fitted dose curve; in most records, active means well fitted inhibition curve with a large enough effect; inconclusive means small, poorly fitted or top-dose-only effect, or another doubt; inactive means no such curve, though single readings can be large or run the other way. What follows is part of a selection rich in actives, with near analogues and random picks from the rest. Entries that show only a call come without a potency. Some structures have more than one record in an assay (separate samples or runs), and their calls can disagree.
Potency means the concentration at half of the fitted maximal effect.

This experiment can be described thus: Primary qHTS for delayed death inhibitors of the malarial parasite plastid, 48 hour incubation. The conditions noted are these: P. falciparum luciferase growth in erythrocytes; series mostly up to 28.7 µM. The method, boiled down: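 Cell-based growth assay: transgenic P. falciparum expressing firefly luciferase, cultured in red cells within RPMI 1640 containing 0.5% w/v Albumax, 24 mM bicarbonate and gentamycin. A drop in luciferase activity indicates inhibition.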
For the compound `COc1ccc2c(c1)OC(O)(C(F)(F)C(F)F)CC2=O` (configuration not stated), the Potency was 3.29 µM (active).

Turning to `Cc1ccc2nc(NC(=O)C3CSC4(C)CCC(=O)N34)sc2c1` (configuration not stated), the Potency result is “inactive”.

Consider `CN1C(C(=O)NCC2CC2)CC2Cn3c(nc4ccccc43)C21` (configuration not stated), for which the Potency result is “inactive”.

As for `CCc1ccc(NC(=O)Cn2nnc(C(=O)NCc3ccc(OC)cc3)c2N)cc1`, the Potency entry is “inactive”.

With `CN(C)CCn1c2c(c(SCC(=O)Nc3ccccc3C(F)(F)F)nc1=O)CCCC2`, the Potency entry was “inactive”.

`C[C@H](NC(=O)OC(C)(C)C)c1nnc(SCC(=O)Nc2ccc(Br)cc2)o1`: the Potency result is “inactive”.

As for `O=C(/C=C/c1ccccc1[N+](=O)[O-])OCC(=O)N1CCCC1`, the Potency entry was “inactive”.

On to `O=C(NCCCN1CCOCC1)c1cc(-c2ccccc2F)no1`, for which the Potency entry was “inactive”.

On to `CC(Cc1ccccc1)C(=O)N(C)Cc1ccccc1` (configuration not stated), for which the Potency result was “inactive”.

Consider `C/C(=N/OC(=O)c1c(-c2c(F)cccc2Cl)noc1C)c1cnccn1`, for which the Potency result is “inactive”.

For the compound `CC(C)Oc1ccc(CCc2n[nH]c(=S)n2Cc2ccccc2)cc1`, the Potency is 2.08 µM (active).

For `Cc1ccc(NS(=O)(=O)c2ccc(C(=O)NCCCN3CCOCC3)cc2)cc1`, the Potency entry was “inactive”.

`CN(C)CCn1c2c(c(SCC(=O)NCc3ccccc3)nc1=O)CCC2`: the Potency result is “inactive”.

Turning to `O=C(C[n+]1cc(-c2ccc(Cl)c(Cl)c2)n2c1CCC2)c1cccs1`, the Potency is 2.08 µM (active).

Regarding `CC(C)Cc1nnc(NC(=O)CCc2ccccc2)s1`, the Potency result is “inactive”.

Consider `CC(NCc1cccs1)C(=O)Nc1cc(Cl)cc(Cl)c1` (configuration not stated), for which the Potency result was “inactive”.

Regarding `COCCNC(=S)Nc1cc(S(=O)(=O)N2CCOCC2)ccc1N1CCCCC1`, the Potency result is “inactive”.

For the compound `COc1ccc(-c2onc3ccc(C(C)=O)cc23)cc1`, the Potency result was “inactive”.

In the case of `O=CN1CCN(C(=O)c2ccc(Br)o2)CC1`, the Potency entry was “inactive”.

In the case of `COc1cccc(-n2c(N)cc(=O)nc2SCC(=O)Nc2cc(C)on2)c1`, the Potency result was “inactive”.

On to `COc1ccccc1NC(=O)CSc1nnc(Cc2cccn2C)n1-c1ccc(F)cc1`, for which the Potency was 10.4 µM (active).

Regarding `CC(C)NS(=O)(=O)c1ccc(OCC(=O)NC2CCCCCC2)cc1`, the Potency entry was “inactive”.

As for `Cc1cc(C)cc(Oc2nc3c(C)cccn3c(=O)c2/C=C(\C#N)C(=O)NC2CCS(=O)(=O)C2)c1` (configuration not stated), the Potency was 13.1 µM (active).

For `CC(C)N(Cc1nnc(-c2ccc(Cl)cc2)o1)C(=O)C1=COCCO1`, the Potency entry was “inactive”.

As for `CC(C)C(=O)NCC(c1cccs1)S(=O)(=O)c1ccc(F)cc1` (configuration not stated), the Potency result is “inactive”.

Regarding `CCc1ccc2c(c1)cc(CN(C(=S)Nc1ccccc1Cl)C1CC1)c1nnnn12`, the Potency was 6.57 µM (active).

Regarding `Cc1ccn2c(=O)c(C(=O)NCCC3=CCCCC3)c(O)nc2c1`, the Potency entry is “inactive”.

Regarding `CC(C)c1ccc(NC2CCCN(C(=O)c3ccncc3)C2)cc1` (configuration not stated), the Potency is 5.86 µM (active).

For the compound `COc1cc(OC)cc(C(=O)NC2CCN(C(=O)N3c4ccccc4Sc4ccccc43)CC2)c1`, the Potency was 13.1 µM (active).

Consider `NS(=O)(=O)c1ccc(CCNC(=O)COC(=O)COc2cccc(C(F)(F)F)c2)cc1`, for which the Potency result is “inactive”.

Take `COc1cc2cc(C(=O)N/N=C/c3cccc(OC)c3OC)[nH]c2cc1OC`: the Potency entry was “inactive”.

Take `Cc1ccc(NC(=O)CSc2nc(=O)n(CCN(C)C)c3c2CCCC3)c(C)c1`: the Potency entry is “inactive”.

For `Cc1ccccc1Nc1nc(-c2cccnc2)cs1`, the Potency entry was “inactive”.

For `C/C(=N\NC(=O)c1nc(C)cc(C)n1)c1ccccc1`, the Potency result was “inactive”.

With `CC1CCC(NC(=O)CN(C)S(=O)(=O)c2ccc3c(c2)c(=O)n(C)c(=O)n3C)CC1` (configuration not stated), the Potency result is “inactive”.

In the case of `Cc1cc(NC(=O)c2ccco2)c(=O)n(Cc2c(F)cccc2Cl)c1`, the Potency entry was “inactive”.

`Cc1c(CCC(=O)N[C@@H](CC(C)C)C(=O)O)c(=O)oc2c(C)c3oc4c(c3cc12)CCCC4`: the Potency was 2.33 µM (active).

Consider `Nc1nnc(SCC(=O)NCC(=O)Nc2ccc(F)c(F)c2F)s1`, for which the Potency entry is “inactive”.

In the case of `Cc1nn(-c2ccccc2)c(C)c1NC(=O)COC(=O)Cc1ccccc1`, the Potency entry was “inactive”.

Turning to `Cc1ccc(CS(=O)(=O)CCC(=O)NCc2ccc(F)cc2)cc1`, the Potency result was “inactive”.

Regarding `Cc1cc(C)c(NC(=O)CN2CCCCCC2)c(C)c1`, the Potency entry is “inactive”.

Turning to `CCOc1cc(C2C(C(=O)c3ccco3)=C(O)C(=O)N2Cc2ccccc2)ccc1O` (configuration not stated), the Potency entry is “inactive”.

Consider `COc1cccc(/C=N/Nc2ccc(Cl)nn2)c1`, for which the Potency result was “inactive”.

Regarding `COC(=O)C[n+]1cccc2ccccc21`, the Potency result was “inactive”.

Consider `CCOc1ccc(-n2c(O)c(/C=N/Nc3nc(C)cc(C)n3)c3ccccc3c2=O)cc1`, for which the Potency was 4.15 µM (active).

On to `CCOC(=O)c1cc2c(n(-c3ccc(C)cc3)c1=O)CCCC2=O`, for which the Potency result was “inactive”.

As to `COc1ccc(NC(=O)N2CCCC2C(=O)NCc2ccccc2Cl)cc1` (configuration not stated), the Potency entry was “inactive”.

As to `CCCc1cc(-c2n[nH]c(=S)n2Cc2ccccc2)cs1`, the Potency entry was “inactive”.

Take `COc1ccc(-c2nn(-c3ccccc3)cc2/C=N/Nc2ccccn2)cc1OC`: the Potency is 4.65 µM (active).

Take `CCc1cccc(CC)c1NC(=O)COc1ccccc1C(=O)c1cc(C#N)c(=O)n(C2CCCCC2)c1`: the Potency was 5.86 µM (active).

As to `CCOc1ccc(-n2c(N)c(C(=O)NCC3CCCO3)sc2=S)cc1` (configuration not stated), the Potency entry was “inactive”.

Take `Cc1cc(SCc2c(F)cccc2Cl)nc(=O)[nH]1`: the Potency entry was “inactive”.

Turning to `CCCC(=O)N(CCN1CCOCC1)c1nc2ccc(OCC)cc2s1`, the Potency result was “inactive”.

Take `CC(=O)N(CC(O)CO)c1c(I)c(C(=O)NCC(O)CO)c(I)c(C(=O)NCC(O)CO)c1I` (configuration not stated): the Potency result was “inactive and 15.1 µM (active)”.

For `CN(C(=O)COc1ccccc1)c1nnc(-c2ccncc2)s1`, the Potency entry is “inactive”.

For `Cc1ccc(NC(=O)CCN2C(=O)c3ccccc3C2=O)cc1C`, the Potency entry is “inactive”.

As to `O=C1OC(c2ccc(Cl)cc2)=N/C1=C\c1cccnc1`, the Potency entry is “inactive”.

For the compound `Cc1ccc(S(=O)(=O)N(CC(=O)NCCSC2CCCCC2)c2ccccc2F)cc1`, the Potency is 4.65 µM (active).

In the case of `CCOC(=O)c1ccccc1NS(=O)(=O)c1ccc(OC)cc1`, the Potency result is “inactive”.

For the compound `CCOC(=O)CC1C(=O)NCCN1c1nc2c(C)cccn2c(=O)c1/C=C1\SC(=S)N(C(C)CC)C1=O` (configuration not stated), the Potency was 8.28 µM (active).

For the compound `Cc1cccn2c(=O)c(/C=C(\C#N)S(=O)(=O)c3ccc(Cl)cc3)c(N3CCC(C(N)=O)CC3)nc12`, the Potency result is “inactive”.

Consider `Cc1ccc(C(=O)NCC(=O)OCC(=O)NC2CCCCCCC2)cc1`, for which the Potency result is “inactive”.

Turning to `COc1ccc(-c2cn[nH]c2-c2ccc(OC)cc2)cc1`, the Potency result was “inactive”.

Turning to `CCOCCCNC(=O)c1cc2c(=O)n3ccccc3nc2s1`, the Potency entry was “inactive”.

On to `C/C(=N\OCC(=O)O)c1ccc(Cl)cc1`, for which the Potency entry was “inactive”.

On to `Cc1cc(C(C)(C)C)cc(S(=O)(=O)Nc2ccc(C(=O)O)cc2)c1C`, for which the Potency entry was “inactive”.

Turning to `COc1ccc(Cc2nnc(NC(=O)c3cc(OC)c(OC)c(OC)c3)s2)cc1OC`, the Potency result is “inactive”.
